Experimental data as given in PubChem BioAssay (EPA / NIEHS).
Several values for one entry are separate records, joined by “and”; a condition that tells them apart may be missing. Identical values can stand only once. Activity calls are given as the source filed them. How the source made its calls: active means hit-call score of the fitted dose curve at least 0.9, where 1 is the maximum; inactive means score below 0.9.

read-out: Macrophage colony-stimulating factor (MCSF), CSF1 (gene 1435); experiment: BSK_hDFCGF_MCSF: BioMAP Diversity Plus: hDFCGF Assay for Macrophage colony-stimulating factor (MCSF) Biomarker Activity (AID 2283060); conditions: primary human foreskin fibroblasts; actives raise or lower the signal
Description: BSK_hDFCGF is a cell-based, multiplexed-readout assay that uses foreskin fibroblast, a human skin primary cell, with measurements taken at 24 hours after chemical dosing in a 96-well plate.BSK_hDFCGF_MCSF is an assay component measured in the BSK_hDFCGF assay. It measures M-CSF antibody related to regulation of gene expression using ELISA technology.Data from the assay component BSK_hDFCGF_MCSF was analyzed into 1 assay endpoint. This assay endpoint, BSK_hDFCGF_MCSF, was analyzed with bidirectional fitting relative to DMSO as the negative control and baseline of activity. Using a type of binding reporter, gain or loss-of-signal activity can be used to understand changes in the signaling as they relate to the gene CSF1. Furthermore, this assay endpoint can be referred to as a primary readout, because this assay has produced multiple assay endpoints where this one serves a signaling function. To generalize the intended target to other relatable targets, this assay endpoint is annotated to the cytokine intended target family, where the subfamily is colony stimulating factor.
The levels of cell surface (or secreted, indicated by the prefix "s") biomarker endpoints were measured by ELISA. Overt cytotoxicity to cells in confluent adherent cultures (all systems other than the BT system) was assessed by measuring total protein levels using sulforhodamine B (SRB) staining in parallel cultures at the time of biomarker measurements, indicated as SRB endpoints. For proliferation assays for adherent cell types, individual cell types are cultured at sub-confluence and relative cell numbers quantified by SRB staining at time points optimized for each system (48 h: 3C and CASM3C systems; 72 h: BT and HDF3CGF systems; 96 h: SAg system). SRB was performed by staining cells with 0.1% SRB after fixation with 10% TCA and reading wells at 560 nm.Viability and proliferation of PBMC (T cells) was quantified by Alamar Blue reduction for the SAg and BT systems. For PBMC viability (referred to as PBMC Cytotoxicity within the assay endpoint names), cells were plated (75,000/well in a 96-well plate) and then chemical samples added for 1 h before addition of activators, SEB and TSST-1 (20 ng/mL final concentration each). Cells were incubated for 90 h. Then, Alamar Blue (20 uL/well) (Invitrogen, Cat DAL1100) was added for 6 h, and the plates were read with a fluorescence microplate reader at 546/580 nm (excitation/emission). For PBMC proliferation, cells were plated and activated as above but incubated for only 16 h prior to addition of Alamar Blue. Plates were read after 6 h.

| Structure (SMILES) | AC50 | outcome |
| --- | --- | --- |
| c1ccc(Nc2cccc3ccccc23)cc1 | 20 µM (active) and 14.5 µM (active) |  |
| CC/C=C\C/C=C\C/C=C\CCCCCCCC(=O)OC | 8.71 µM (active) |  |
| O=C(Cl)c1c(Cl)c(Cl)c(C(=O)Cl)c(Cl)c1Cl |  | inactive |
| C=CC(=O)NCOCCCC |  | inactive |
| CCOC(=O)C1=NOC(c2ccccc2)(c2ccccc2)C1 |  | inactive |
| CCCC(C)C(=O)OCC (stereo not given) |  | inactive |
| CC=C(C)C(C)=O |  | inactive |
| O=C1CCCCCCCCCCCN1 |  | inactive |
| CC(C)c1cccc(C(C)C)c1N |  | inactive |
| CCCCC1C(=O)N(c2ccccc2)N(c2ccccc2)C1=O |  | inactive |
| COc1ccc(C(=O)/C(Br)=C\C(=O)O)cc1 | 15.4 µM (active) and 20 µM (active) |  |
| COC(OC)(C(=O)c1ccccc1)c1ccccc1 |  | inactive |
| C=C(C)C(=O)OCCCCCCCCCCCC |  | inactive |
| CC(Cl)COP(=O)(OCC(C)Cl)OCC(C)Cl (stereo not given) |  | inactive |
| C=CC(=O)OCC(C)OCC(C)OCC(C)OC(=O)C=C (stereo not given) | 20 µM (active) |  |
| C=CC(=O)NC(C)(C)C |  | inactive |
| C1CNCCN1 |  | inactive |
| Cc1ccc([N+](=O)[O-])cc1N |  | inactive |
| c1ccc2c(c1)[nH]c1ccccc12 |  | inactive |
| CCCCCCCO |  | inactive |

| Structure (SMILES) | AC50 | outcome |
| --- | --- | --- |
| O=C(O)C(F)(F)C(F)(F)C(F)(F)C(F)(F)C(=O)O |  | inactive |
| CC(C)[N+](C)(CCOC(=O)C1c2ccccc2Oc2ccccc21)C(C)C |  | inactive |
| Nc1cccc(N)n1 |  | inactive |
| C[N+](C)(C)CCCNS(=O)(=O)C(F)(F)C(F)(F)C(F)(F)C(F)(F)C(F)(F)C(F)(F)C(F)(F)C(F)(F)F | 46.1 µM (active) and 48.7 µM (active) |  |
| c1ccc2sc(SSN3CCOCC3)nc2c1 | 9.39 µM (active) |  |
| CCN1CN(CC)CN(CC)C1 |  | inactive |
| CCC1(C)C(=O)N(Cl)C(=O)N1Cl (stereo not given) |  | inactive |
| CCCCCCCCCCCC(C)=O |  | inactive |
| CCCCCCC=O |  | inactive |
| CC(c1cc(C(C)(C)C)cc(C(C)(C)C)c1O)c1cc(C(C)(C)C)cc(C(C)(C)C)c1O |  | inactive |
| C=CCCCCCCCCC=O |  | inactive |
| CC1(C)CC(O)CC(C)(C)N1[O] |  | inactive |
| C=CC(=O)OCCCCCCOC(=O)C=C | 5.72 µM (active) |  |
| CCOC(=O)/C=C\C(=O)OCC |  | inactive |
| Oc1c(Cl)cc(Cl)c(Cl)c1Cl |  | inactive |
| CCc1cccc(C)c1N(C(=O)CS(=O)(=O)O)C(C)COC (stereo not given) |  | inactive |
| CCCCCCCCCCCC(=O)N(C)CC(=O)O |  | inactive |
| CC/C=C\CCOC(=O)c1ccccc1O | 13.1 µM (active) |  |
| Cc1c(O)cccc1O |  | inactive |
| CC(C)C(=O)OCCc1ccccc1 |  | inactive |
